Measurements reported in the supplement of paper PMC13380429.

Test system: Vero E6 infected with SARS-CoV-2
Assay: inhibition of SARS-CoV-2 cytopathic effect; higher = more antiviral protection, active = above 15
Details: 48 h

Measured: inhibition of SARS-CoV-2 cytopathic effect

NC(=S)N/N=C/c1ccncc1 [perchlozone]
inactive: 1 nM 2.2% | 8.33 nM 1.74% | 100 nM 0.96% | 833.33 nM 2.38% | 10000 nM 3.63%

COc1ccc(C2(O)CCC(N3CC[C@@H](NC(=O)CNC(=O)c4cccc(C(F)(F)F)c4)C3)CC2)cn1 (stereo not given in full)
inactive: 1 nM -0.385% | 8.33 nM 0.89% | 100 nM -1.07% | 833.33 nM -1.1% | 10000 nM -0.44%

COCCCC/C(=N\OCCN)c1ccc(C(F)(F)F)cc1 [fluvoxamine]
inactive: 1 nM 6.3% | 8.33 nM 3.03% | 100 nM -1.16% | 833.33 nM -0.69% | 10000 nM -6.73%

Cc1nc(C)c(Cl)c(O)c1Cl [clopidol]
inactive: 1 nM -2.81% | 8.33 nM -1.24% | 100 nM 1.07% | 833.33 nM 0.96% | 10000 nM 1.78%

C[C@@H](C1=C(CCN(C)C)Cc2ccccc21)c1ccccn1 (racemic) [dimetindene]
inactive: 1 nM -0.06% | 8.33 nM 0.69% | 100 nM 0.085% | 833.33 nM 1.68% | 10000 nM 1.16%

C[C@H](CSC(=O)c1ccccc1)C(=O)N1C[C@@H](Sc2ccccc2)C[C@H]1C(=O)O [zofenopril-calcium]
inactive: 1 nM 0.93% | 8.33 nM -2.52% | 100 nM -3.63% | 833.33 nM -4.57% | 10000 nM -1.54%

CCC(C)(C)C(=O)C(=O)N1CCC[C@H]1C(=O)OCCCc1cccnc1
inactive: 1 nM 0.46% | 8.33 nM 0.86% | 100 nM 1.28% | 833.33 nM -0.32% | 10000 nM 1.17%
